# PMC7862700, “An all-to-all approach to the identification of sequence-specific readers for epigenetic DNA modifications on cytosine”
# What was measured:
# Assay in all cases: DAPPL (digital affinity profiling via proximity ligation, sequencing); 10 mM Tris-HCl pH 7.5, 50 mM NaCl, 1 mM DTT, 4% glycerol, room temperature, 30 min; GST-TFs on glutathione beads, 16-mer random dsDNA library, 0.1% formaldehyde crosslink after washing; high values mean tight binding
# Settings in all cases: protein: recombinant; tags: N-terminal GST; dsDNA, one strand shown
# ELK1 = molecular target: T1, ELK1 (Homo sapiens, UniProt P19419 1-428)
# T1 sequence: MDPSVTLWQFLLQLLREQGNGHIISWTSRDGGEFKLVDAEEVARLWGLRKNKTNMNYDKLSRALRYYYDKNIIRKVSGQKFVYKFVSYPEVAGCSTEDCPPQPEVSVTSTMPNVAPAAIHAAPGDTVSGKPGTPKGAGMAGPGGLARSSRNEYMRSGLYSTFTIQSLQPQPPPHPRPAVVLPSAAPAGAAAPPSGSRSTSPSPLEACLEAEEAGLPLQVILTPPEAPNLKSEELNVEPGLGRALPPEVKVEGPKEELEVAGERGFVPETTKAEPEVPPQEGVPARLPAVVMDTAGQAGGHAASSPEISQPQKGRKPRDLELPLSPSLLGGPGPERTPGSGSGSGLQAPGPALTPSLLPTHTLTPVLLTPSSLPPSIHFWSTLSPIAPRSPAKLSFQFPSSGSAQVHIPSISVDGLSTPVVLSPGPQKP
# Outline: (§1)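 Beads coated with glutathione captured GST-fused human transcription factors that had been expressed in yeast, and the factors were then given DNA barcodes and pooled with a tag-only sample. The pools were incubated with 200 nmole of a random double-stranded 16-mer DNA library in Tris/NaCl/DTT/glycerol buffer for 30 min at room temperature, washed, crosslinked with 0.1% formaldehyde and proximity-ligated with BsaI/T4 ligase at 37 °C for 1 h. PCR amplification and Illumina NextSeq500 sequencing came last. Binding signal is each hexamer's read frequency for a factor divided by its frequency for the tag-only sample.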
# GABPA = molecular target: T2, GABPA (Homo sapiens, UniProt Q06546 1-454)
# T2 sequence: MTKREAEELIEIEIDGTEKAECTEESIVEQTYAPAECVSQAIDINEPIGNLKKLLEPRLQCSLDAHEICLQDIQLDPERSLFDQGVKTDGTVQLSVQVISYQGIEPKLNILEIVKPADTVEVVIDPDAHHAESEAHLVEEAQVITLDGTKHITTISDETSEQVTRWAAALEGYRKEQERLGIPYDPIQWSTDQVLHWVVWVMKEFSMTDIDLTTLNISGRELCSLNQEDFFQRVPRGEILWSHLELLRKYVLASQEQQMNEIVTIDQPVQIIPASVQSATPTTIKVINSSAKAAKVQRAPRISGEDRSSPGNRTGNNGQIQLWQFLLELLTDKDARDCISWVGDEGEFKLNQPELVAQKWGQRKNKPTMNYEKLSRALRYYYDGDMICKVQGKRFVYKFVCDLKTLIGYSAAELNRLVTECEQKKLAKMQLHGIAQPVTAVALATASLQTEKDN
# Outline: as §1
# ETV5 = ETV5 (Homo sapiens, UniProt P41161 1-510)
# Outline: as §1
# ELF3 = molecular target: T3, ELF3 (Homo sapiens, UniProt P78545 1-371)
# T3 sequence: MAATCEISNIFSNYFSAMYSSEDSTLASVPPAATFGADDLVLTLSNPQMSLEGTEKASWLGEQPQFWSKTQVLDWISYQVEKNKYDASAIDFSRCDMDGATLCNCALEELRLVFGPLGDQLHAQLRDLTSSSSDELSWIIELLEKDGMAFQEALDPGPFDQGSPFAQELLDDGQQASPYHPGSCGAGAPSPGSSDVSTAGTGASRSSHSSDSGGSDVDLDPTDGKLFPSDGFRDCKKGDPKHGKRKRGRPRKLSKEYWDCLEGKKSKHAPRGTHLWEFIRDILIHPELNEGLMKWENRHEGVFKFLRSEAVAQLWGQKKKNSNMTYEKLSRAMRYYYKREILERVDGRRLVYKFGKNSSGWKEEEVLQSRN
# Outline: as §1
# ERF = molecular target: T4, ERF (Homo sapiens, UniProt P50548 1-548)
# T4 sequence: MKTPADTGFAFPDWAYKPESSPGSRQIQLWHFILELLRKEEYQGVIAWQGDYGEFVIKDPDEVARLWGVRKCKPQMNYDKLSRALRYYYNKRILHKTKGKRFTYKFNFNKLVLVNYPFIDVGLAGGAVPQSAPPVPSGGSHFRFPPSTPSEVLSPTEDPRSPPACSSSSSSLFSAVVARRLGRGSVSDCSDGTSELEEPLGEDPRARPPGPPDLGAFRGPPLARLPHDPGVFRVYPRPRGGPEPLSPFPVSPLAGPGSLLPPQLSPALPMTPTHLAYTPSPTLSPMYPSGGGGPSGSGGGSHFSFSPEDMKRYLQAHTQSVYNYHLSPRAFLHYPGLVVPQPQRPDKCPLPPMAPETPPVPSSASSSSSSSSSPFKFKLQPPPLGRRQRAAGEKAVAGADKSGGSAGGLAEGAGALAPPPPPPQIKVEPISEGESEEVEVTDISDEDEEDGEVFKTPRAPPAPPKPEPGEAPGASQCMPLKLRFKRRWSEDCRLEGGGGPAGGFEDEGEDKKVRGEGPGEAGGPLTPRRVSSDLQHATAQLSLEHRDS
# Outline: as §1
# ELK4 = molecular target: T5, ELK4 (Homo sapiens, UniProt P28324-2 1-405)
# T5 sequence: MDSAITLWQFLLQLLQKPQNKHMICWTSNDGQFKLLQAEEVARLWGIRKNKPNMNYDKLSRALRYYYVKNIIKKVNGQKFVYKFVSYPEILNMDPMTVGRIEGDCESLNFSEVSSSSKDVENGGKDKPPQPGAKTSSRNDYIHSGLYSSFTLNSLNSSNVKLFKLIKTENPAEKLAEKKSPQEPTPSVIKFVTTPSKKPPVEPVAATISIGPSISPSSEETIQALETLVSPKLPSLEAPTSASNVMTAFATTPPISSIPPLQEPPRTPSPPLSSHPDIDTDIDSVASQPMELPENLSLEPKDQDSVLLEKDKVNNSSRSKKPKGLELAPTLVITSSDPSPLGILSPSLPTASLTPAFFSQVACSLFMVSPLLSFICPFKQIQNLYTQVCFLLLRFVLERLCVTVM
# Outline: as §1
# ETV7 = molecular target: T6, ETV7 (Homo sapiens, UniProt Q9Y603 1-341)
# T6 sequence: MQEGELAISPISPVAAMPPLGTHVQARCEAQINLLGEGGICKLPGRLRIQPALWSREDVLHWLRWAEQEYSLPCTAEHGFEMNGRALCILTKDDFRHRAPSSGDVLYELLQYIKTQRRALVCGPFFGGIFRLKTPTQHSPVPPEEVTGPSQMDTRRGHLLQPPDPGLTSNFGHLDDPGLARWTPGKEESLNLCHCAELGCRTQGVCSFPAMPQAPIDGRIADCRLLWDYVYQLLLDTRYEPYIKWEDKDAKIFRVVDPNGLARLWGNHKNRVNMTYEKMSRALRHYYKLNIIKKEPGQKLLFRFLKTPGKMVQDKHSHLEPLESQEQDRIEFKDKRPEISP
# Outline: as §1
# SPDEF = molecular target: T7, SPDEF (Homo sapiens, UniProt O95238 1-335)
# T7 sequence: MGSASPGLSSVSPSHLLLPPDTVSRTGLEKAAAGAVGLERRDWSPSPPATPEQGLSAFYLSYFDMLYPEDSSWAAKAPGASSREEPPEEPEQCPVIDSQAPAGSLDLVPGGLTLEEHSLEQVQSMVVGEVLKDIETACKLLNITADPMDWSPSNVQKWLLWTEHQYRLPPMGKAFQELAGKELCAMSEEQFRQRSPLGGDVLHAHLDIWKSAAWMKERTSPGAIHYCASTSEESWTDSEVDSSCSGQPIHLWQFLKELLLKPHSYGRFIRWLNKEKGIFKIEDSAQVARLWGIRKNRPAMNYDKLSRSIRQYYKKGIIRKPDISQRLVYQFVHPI
# Outline: as §1
# ETV6 = ETV6 (Homo sapiens, UniProt P41212 1-452)
# Outline: as §1
# Chain of ETV5 (P41161 whole entry): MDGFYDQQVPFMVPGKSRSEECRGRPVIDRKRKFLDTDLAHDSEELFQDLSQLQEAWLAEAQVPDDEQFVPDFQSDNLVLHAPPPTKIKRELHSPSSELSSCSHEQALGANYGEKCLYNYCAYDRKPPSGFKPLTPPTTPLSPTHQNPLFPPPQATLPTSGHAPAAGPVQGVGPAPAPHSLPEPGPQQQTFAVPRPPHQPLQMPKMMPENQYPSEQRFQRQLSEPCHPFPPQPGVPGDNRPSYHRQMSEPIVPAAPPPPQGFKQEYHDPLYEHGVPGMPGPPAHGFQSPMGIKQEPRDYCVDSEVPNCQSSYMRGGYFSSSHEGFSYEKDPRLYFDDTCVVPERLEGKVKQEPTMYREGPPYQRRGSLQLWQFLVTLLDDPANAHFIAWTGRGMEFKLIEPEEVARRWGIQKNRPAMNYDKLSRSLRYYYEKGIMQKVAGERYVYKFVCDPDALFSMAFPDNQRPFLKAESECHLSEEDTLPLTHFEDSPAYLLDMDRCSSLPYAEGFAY
# Chain of ETV6 (P41212 whole entry): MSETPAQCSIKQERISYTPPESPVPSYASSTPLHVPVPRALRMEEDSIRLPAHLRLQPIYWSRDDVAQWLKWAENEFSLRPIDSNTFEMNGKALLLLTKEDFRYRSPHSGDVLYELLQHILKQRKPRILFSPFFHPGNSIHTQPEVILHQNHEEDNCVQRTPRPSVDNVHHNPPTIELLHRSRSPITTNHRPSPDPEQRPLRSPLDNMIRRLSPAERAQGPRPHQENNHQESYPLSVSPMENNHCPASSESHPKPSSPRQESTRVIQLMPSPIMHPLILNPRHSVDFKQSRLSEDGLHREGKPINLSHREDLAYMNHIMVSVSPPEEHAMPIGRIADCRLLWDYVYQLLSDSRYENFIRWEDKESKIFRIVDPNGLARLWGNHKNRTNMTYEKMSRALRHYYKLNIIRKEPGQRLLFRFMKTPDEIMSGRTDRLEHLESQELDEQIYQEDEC
sequence,measurement,setting,value
GGCAAT,binding signal,ELK1,"1 fold enrichment (6-mer frequency, TF over GST control)"
same,binding signal,GABPA,"1 fold enrichment (6-mer frequency, TF over GST control)"
same,binding signal,ETV5,"1 fold enrichment (6-mer frequency, TF over GST control)"
same,binding signal,ELF3,"1.01 fold enrichment (6-mer frequency, TF over GST control)"
same,binding signal,ERF,"1.02 fold enrichment (6-mer frequency, TF over GST control)"
GTTGGT,binding signal,GABPA,"1.04 fold enrichment (6-mer frequency, TF over GST control)"
same,binding signal,ETV5,"1.01 fold enrichment (6-mer frequency, TF over GST control)"
same,binding signal,ELK4,"1.09 fold enrichment (6-mer frequency, TF over GST control)"
same,binding signal,ETV7,"1.02 fold enrichment (6-mer frequency, TF over GST control)"
AGTACC,binding signal,ETV5,"1.04 fold enrichment (6-mer frequency, TF over GST control)"
same,binding signal,SPDEF,"1.01 fold enrichment (6-mer frequency, TF over GST control)"
same,binding signal,ETV6,"1.04 fold enrichment (6-mer frequency, TF over GST control)"
